ELG1 genotox: qHTS screen for small molecules that induce genotoxicity in human embryonic kidney (HEK293T) cells expressing luciferase-tagged ELG1; Potency, µM (top dose mostly 46 µM), for the others: at the highest dose activity change, positive = activation, most hits filed as activators; 330,000 tested, 1.3% active; HEK293T ELG1-luciferase reporter, luminescence, 16 h; note: % of control where 0% means no effect; nearly all actives have a fitted effect of over 60% in size
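Genotoxic stress is detected as increased luminescence from luciferase-tagged ELG1 in HEK293T cells, measured with ONE-Glo after a 16 hr treatment at 37 °C.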
ELG1 DNA repair: qHTS screen for small molecules that inhibit ELG1-dependent DNA repair in human embryonic kidney (HEK293T) cells expressing luciferase-tagged ELG1. Potency, µM (titrated, usually from 46.1 µM), without a hit: at the top dose activity change, negative = inhibition, actives largely listed as inhibitors. 330,000 tested, 2.3% active. AID 504467, 2011. HEK293T ELG1-luciferase reporter, luminescence, 16 h; DNA damage induced by 5-fluorouridine; note: % is set by controls: 0 for no effect and ±100 for the full control effect; nearly all actives have a fitted effect of over 55% in size
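Overnight (16 hr) co-exposure of 2,000 cells/well to 5-fluorouridine and compound at 37 °C preceded detection. Luciferase was quantified via ONE-Glo luminescence; loss of signal denotes inhibition.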
FLuc counter: qHTS profiling assay for firefly luciferase inhibitor/activator using purifed enzyme and Km concentrations of substrates (counterscreen for miR-21 project); Luciferin 4-monooxygenase (Photinus pyralis), P08659; Potency, µM (doses to about 57.5 µM), for inactives: at the highest dose activity change, negative = inhibition, hits mostly inhibitors; purified FLuc, Km substrates, luminescence inhibition; 360,000 tested, 6.9% active;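 note: plate controls were vehicle for no effect and reference inhibitor for full effect; nearly all actives have a fitted effect of over 55% in size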
Target sequence (P08659 whole entry, looked up): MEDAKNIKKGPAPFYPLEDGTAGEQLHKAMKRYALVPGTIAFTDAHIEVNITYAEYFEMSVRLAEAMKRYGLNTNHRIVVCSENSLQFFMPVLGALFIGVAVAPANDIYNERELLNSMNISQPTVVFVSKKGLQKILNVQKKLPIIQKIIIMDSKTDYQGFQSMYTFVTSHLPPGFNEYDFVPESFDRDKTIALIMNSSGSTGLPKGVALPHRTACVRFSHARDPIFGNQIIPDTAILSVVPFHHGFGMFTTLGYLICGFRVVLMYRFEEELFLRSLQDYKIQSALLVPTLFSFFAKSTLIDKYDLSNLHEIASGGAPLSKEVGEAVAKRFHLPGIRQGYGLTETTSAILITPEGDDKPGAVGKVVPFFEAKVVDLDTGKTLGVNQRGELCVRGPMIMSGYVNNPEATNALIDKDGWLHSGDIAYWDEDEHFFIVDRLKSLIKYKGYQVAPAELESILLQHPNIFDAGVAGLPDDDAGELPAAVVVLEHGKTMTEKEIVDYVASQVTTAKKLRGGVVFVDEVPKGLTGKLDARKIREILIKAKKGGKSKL
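Biochemical qHTS of compounds, final roughly 60 µM downward over six points, against 10 nM purified firefly luciferase using Km concentrations of substrates (10 uM D-luciferin, 10 uM ATP) in Tris acetate pH 7.5 buffer; luminescence output.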
SMN2 splice up: qHTS Assay for Enhancers of SMN2 Splice Variant Expression; Potency, µM (doses to about 46.1 µM), for inactives: at the highest dose activity change, positive = activation, actives largely listed as activators; AID 1458, 2008; HEK293 SMN2-luciferase splicing reporter, luminescence, 30-36 h; 210,000 tested, 2.8% active; note: % of control where 0% means no effect; nearly all actives have a fitted effect of over 55% in size
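HEK293 cells carry an SMN2 […]–luciferase reporter in which exon 7 inclusion puts luciferase in frame. Cells were plated 10-12 h before compound addition, then incubated 30-36 h at 37C. ONE-Glo luminescence was read; sodium butyrate at 4.5 mM final served as control.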
Rab9 prom act: qHTS Assay for Rab9 Promoter Activators; Huh7 Rab9 promoter-luciferase reporter, luminescence, 24 h; Potency, µM (top dose mostly 9.22 µM), for the others: at the top dose activation, negative = inhibition, hits mostly activators; 320,000 tested, 2.8% active; note: % of control where 0% means no effect; nearly all actives have a fitted effect of over 60% in size
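Using Huh7 cells stably transfected with Rab9 promoter–luciferase, compounds were incubated 24 h at 37 °C, 5% CO2; luciferase luminescence was read 10 min after reagent addition.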
NPC1 promoter act: qHTS Assay for NPC1 Promoter Activators. Potency, µM (series often up to 9.22 µM), for inactives: at the top dose activation, actives largely listed as activators. Huh7 NPC1 promoter luciferase reporter, 24 h. 320,000 tested, 2.4% active. AID 485313, 2010; note: % of control where 0% means no effect; nearly all actives have a fitted effect of over 60% in size
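Luminescence from an NPC1 promoter-driven luciferase reporter in stably transfected Huh7 cells was measured after 24 h compound treatment at 37 °C, followed by 10 min ambient incubation with luciferase detection reagent.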
* marks the source's active call; other numbers are inactive results; ? = inconclusive; · = no result given; [ ] = another dose, or the depositor's remark. In the library only some 9.2% were active in any assay of this set; here they are far more common. Calls come from the whole dose curve; as a rule, active = well fitted curve in the direction sought with a large enough effect; inconclusive = small, poorly fitted or top-dose-only effect, or another doubt; inactive = no such curve, though single readings can be large; an effect the other way counts as inactive or inconclusive. Potency is the fitted concentration of half-maximal effect.

SMILES | ELG1 genotox | ELG1 DNA repair | FLuc counter | SMN2 splice up | Rab9 prom act | NPC1 promoter act
O=C(N/N=C\c1ccc(S(=O)(=O)O)o1)c1ccc2c(c1)OCO2 | -2% | -1% | ? | · | -4% | 2%
CCNC(=O)Nc1nc2ccccc2s1 | ? | ? | 24µM* | 14µM* | ? | 4µM*
CC1CCCCN1C(=O)COC(=O)c1n[nH]c2ccccc12 (stereo unspecified) | 18µM* | ? | 15µM* | 21% | ? | 30%
CCCNC(=O)c1cc(Cl)c(NC(=O)C2=C(C)OCCS2)cc1OC | -7% | -28% | ? | · | 3% | -1%
Cc1cc(C(=O)Nc2ccccc2C(=O)O)oc1C | 9% | ? | 19µM* | · | 8% | 12%
CCCCS/C(N)=N/N=C/c1cc(C)ccc1O | ? | ? | 17µM* | 15% | 5% | 18%
COc1cc(C(=O)Oc2ccccc2/C=N/NC(=O)c2ccc(Cl)cc2)cc(OC)c1OC | ? | 6% | 6.7µM* | -101% | -24% | 0%
COc1ccccc1NC(=O)c1cc2cc(Br)ccc2oc1=N | 2% | 25% | 4.8µM* | · | -1%[1.84 µM] | 26%
Cc1cc(NC(=O)CCl)n(-c2nc3ccccc3s2)n1 | 8% | -5% | -6% | -21% | -1% | -7%
O=C(c1ccccc1)c1ccc2nc(-c3ccco3)c(-c3ccco3)nc2c1 | 12% | ? | 5.4µM* | 7% | ? | 24%
COCCN(Cc1ccco1)C(=O)C1CCCN(c2ncnc3c2nc2n3CCCCC2)C1 (stereo unspecified) | -5% | -22% | -1% | · | -1% | -15%
C=CCn1c(=O)/c(=C/c2ccc(F)cc2)s/c1=C(\C#N)c1nnc2n1CCCCC2 | -5% | ? | 1% | · | 2% | 1%
COC(=O)c1ccc(NC(=O)CN2C(=O)c3cccc4cccc2c34)cc1 | · | · | 2% | 6% | · | ·
CCN(C(=O)c1cc2cccc(OC)c2oc1=O)c1ccccc1 | -5% | 0% | 1% | 10µM* | 1% | -4%
Cc1ccc(/C=N/NC(=O)c2ccncc2)s1 | 3% | 1% | ? | · | 6% | 1%
O=C(O)CSc1nnc(NC(=O)c2ccc3c(c2)OCO3)s1 | -12% | -10% | 1.9µM* | -28% | -3% | -4%
Oc1c(Br)cc(Br)c(/C=N/n2c(-c3ccccc3)n[nH]c2=S)c1Br | -3% | -10% | -27% | · | -3% | -2%
CCCN1Cc2cccc(C(=O)N3CCN(c4cc(Cl)ccc4C)CC3)c2C1=O | -8% | 21µM* | -2% | -4% | 0% | 1%
CSc1ccccc1OCc1cc(C(=O)N(C)Cc2ccc3nsnc3c2)no1 | 3.3µM* | ? | ? | · | 0.71µM* | 0.63µM*
N#CC1=C(N)Oc2n[nH]c(-c3ccccc3)c2C12C(=O)Nc1ccccc12 (stereo unspecified) | 0% | -1% | -1% | 5.6µM* | -5% | 1%
Cc1ccc(SCC(=O)NCC2COc3ccccc3O2)cc1 (stereo unspecified) | 2% | 2% | 3% | · | 1% | -1%
O=S(=O)(c1cccs1)N1CCCc2ccccc21 | 14% | 2% | 5% | 10% | -7% | 1%
O=C(CCCOc1ccc(Br)cc1)Nc1nnc(C2CC2)s1 | 16% | 10% | · | · | -6% | -5%
CN(C)/C=C/C(=O)c1ccc2noc(-c3ccc(F)cc3)c2c1 | -9% | 8.2µM* | ? | · | -5% | -3%
CCOc1ccccc1OCC(=O)Nc1cccc(S(=O)(=O)NC2=NCCCCC2)c1 | -4% | ? | -1% | · | -4% | 1%
SMILES | ELG1 genotox | ELG1 DNA repair | FLuc counter | SMN2 splice up | Rab9 prom act | NPC1 promoter act
Cc1cc(Cl)c(S(=O)(=O)N2CCSCC2)cc1OCC(=O)NC1CCCCC1 | -16% | 9.2µM* | 3% | -80% | -13% | -19%
COc1ccc(C=Nc2ccc3[nH]ncc3c2)c(O)c1 | -8% | ? | 6.7µM* | -8% | -1% | 5%
O=C(c1cccc(OC2CCN(Cc3ccc(F)cc3Cl)CC2)c1)N1CCCC1 | -9% | -28% | 3% | · | -7% | 2%
Cc1nc(NC(=O)CC(C)C)sc1-c1csc(Nc2ccc(Cl)cc2)n1 | -5% | 23µM* | ? | -49% | -8% | -2%
N/C(=N\OC(=O)Cc1cccc2ccccc12)c1ccccn1 | ? | ? | ? | 4% | 23% | 25%
COc1cc(OC)c(OC)cc1/C=C/c1cc(C(=O)O)c2ccccc2n1 | 3% | 16% | 11µM* | -8% | -8% | -1%
O=C(CS(=O)(=O)c1ccc(Cl)cc1)Nc1nc2ccc(Br)cc2s1 | · | · | -5% | · | · | ·
CCCCCN1C(C(=O)c2ccccc2)=C(NC(=O)c2ccc(OC)c(OC)c2)c2ccccc2S1(=O)=O | · | · | 2% | -96% | · | ·
COc1ccc(CCNC(=O)COc2nncc3ccccc23)cc1 | 3% | 5% | -3% | -15% | 0% | -5%
Cc1c([N+](=O)[O-])c2ccc(O)cc2n1-c1ccccc1 | -9% | 4.6µM* | 2% | · | 2% | 3%
CCOC(=O)C1=C(CS(=O)(=O)c2cccc(C(F)(F)F)c2)NC(=O)NC1c1cccc(OC)c1 (stereo unspecified) | · | · | -9% | 7% | · | ·
COc1cccc(/C=C/C(=O)Nc2ccc3nc4n(c(=O)c3c2)CCCC4)c1OC | -11% | ? | 12µM* | · | 9% | 5%
CCOc1ccc(Oc2ccc(NC(=O)[C@@H](NC(N)=O)[C@@H](C)CC)cc2)cc1 | ? | ? | 1% | · | 3% | 7%
C/C(=N\NC(N)=O)c1ccc(-n2ccnc2)cc1 | 6% | 22% | -1% | -3% | 1% | -5%
CCN=C1S/C(=C\c2ccc(N3CCOCC3)cc2C)C(=O)N1CC | -2% | 5.8µM* | -9% | -12% | -15% | -16%
CCN(CCCNC(=O)CNC(=O)c1nn(-c2ccc(OC)c(OC)c2)c(=O)c2ccccc12)c1ccccc1 | -9% | 10µM* | -1% | · | -3% | 1%
CC(=O)Nc1nc(-c2cccs2)cs1 | 1% | ? | ? | -5% | 29% | ?
Cc1c(N=Nc2ccc(O)cc2)c(=O)n(-c2ccccc2)n1C | 8% | -2% | -12% | 16% | 6% | 11%
CN1CCN(C(=O)/C=C/c2ccc3c(c2)OCO3)CC1 | 3% | ? | -4% | 1% | 13% | 1%
